This is a sample that favours compounds with a hit; in the whole collection about 1.8% have one here.
PGK inhibitor: inhibitors of T. brucei phosphoglycerate kinase; Potency, µM (highest dose often 57.5 µM), for the others: at the top dose activity change, negative = inhibition, hits mostly inhibitors; PGK/GAPDH coupled, Kinase-Glo luminescence, 60 min; P07378; AID 602233; 380,000 compounds, 0.043% hits; further: on the % scale 0 is the no-effect control and ±100 the full control effect; nearly all actives have a fitted effect of over 60% in size
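Luminescent ATP detection (Kinase-Glo Plus) follows a 60-minute room-temperature incubation, with wells lacking PGK as controls. Buffer: 100 mM TEA (pH 7.6), 5 mM MgCl2, 0.01% Tween-20. Coupling enzyme GAPDH (100 nM final) supplies unstable 1,3-BPG in-well.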
GLP1R inv ag: GLP-1 receptor (human) inverse agonism | P43220 | HEK293 GLP-1R CRE-luciferase, luminescence, 24 h; GLP-1R form is constitutively active | Potency, µM (top dose mostly 38.3 µM), without a hit: at the highest dose activity change, negative = inhibition, usual class: inhibitors | 410,000 compounds, 1.6% hits; further: on the % scale 0 is the no-effect control and ±100 the full control effect; nearly all actives have a fitted effect of over 55% in size
Target sequence (P43220 whole entry, looked up): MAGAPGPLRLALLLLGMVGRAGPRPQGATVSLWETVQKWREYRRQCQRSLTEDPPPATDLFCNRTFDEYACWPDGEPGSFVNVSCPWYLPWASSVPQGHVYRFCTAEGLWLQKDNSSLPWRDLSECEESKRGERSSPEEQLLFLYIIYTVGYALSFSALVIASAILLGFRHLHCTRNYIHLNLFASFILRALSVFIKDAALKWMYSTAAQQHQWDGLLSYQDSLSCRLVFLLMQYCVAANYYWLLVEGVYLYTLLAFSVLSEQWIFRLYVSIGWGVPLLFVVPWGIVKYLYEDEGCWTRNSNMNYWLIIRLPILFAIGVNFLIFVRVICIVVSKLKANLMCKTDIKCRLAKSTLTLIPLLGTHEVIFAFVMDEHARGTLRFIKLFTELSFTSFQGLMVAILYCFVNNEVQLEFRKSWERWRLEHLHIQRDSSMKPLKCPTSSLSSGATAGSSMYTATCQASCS
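Luminescence readout: a drop in cAMP-driven luciferase signal flags inverse agonism at a constitutively active GLP-1R stably expressed in HEK293. Compound exposure lasted 24 hr at 37 deg C, 5% CO2.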
Pin1 inh: human Pin1 inhibition | Q13526 | Pin1 FP peptide displacement, HiFluor488, 10 min | Potency, µM (top dose mostly 115 µM), for the others: at the highest dose activity, negative = inhibition, hits mostly inhibitors | 390,000 compounds, 0.009% hits; active means well fitted inhibition curve with a large enough effect in the polarisation, with a control signal flat, not every such curve was filed as active; inconclusive means small, poorly fitted or top-dose-only effect, or effect the other way, or a change in a side signal; inactive means no such curve, though single readings can be large or run the other way; the % refers to the polarisation; further: on the % scale 0 is the no-effect control and ±100 the full control effect
GLP1R cytotox: cytotoxicity counter-screen for GLP-1 receptor inverse agonists; HEK293 cAMP-luciferase reporter cells, luminescence, 24 h; Potency, µM (series often up to 38.3 µM), for inactives: at the top dose activity change, negative = inhibition, usual class: inhibitors; 410,000 compounds, 0.13% hits; AID 624418;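 further: loss of luciferase light is scored as toxicity; on the % scale 0 is the no-effect control and ±100 the full control effect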
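Quantitative HTS format, 1536 wells, 200 cells/uL seeded. Compounds: 23 nL, 24 h, 37 °C. Detection: luciferase reagent, luminescence at 12 min RT; decreased signal taken as cytotoxic.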
Tb PFK block: inhibitors of T. brucei phosphofructokinase. T. brucei PFK, ADP-Glo luminescence. Potency, µM (doses to about 57.5 µM), for the others: at the top dose activity, negative = inhibition, usual class: inhibitors. 330,000 compounds, 0.17% hits. AID 485367;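 further: 0% = uninhibited 1x PFK enzyme wells and -100% = no-enzyme wells; nearly all actives have a fitted effect of over 60% in size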
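PFK 1.25 nM, F6P 0.5 mM, ATP 0.1 mM, 0.1 M TEA pH 8.0, 5 mM MgCl2, 0.01% Tween20, 0.1% BSA; 45 min RT. ADP-Glo readout. qHTS titration up to 57 uM; curves fitted, compounds curve-classed.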
GLP1R ag: GLP-1 receptor (human) agonism | HEK293 GLP-1R CRE-luciferase, luminescence, 4-6 h; cells express a hypersensitive GLP-1R form | Potency, µM (highest dose often 45.6 µM), for inactives: top-dose activation, hits mostly activators | 380,000 compounds, 0.007% hits | AID 624172; further: % of control where 0% means no effect
An asterisk follows results filed as active; i = inactive; ? = inconclusive; · = not tested or not shown. Unless noted, the call rests on the fitted dose curve; in most records, active means well fitted curve in the direction sought with a large enough effect; inconclusive means small, poorly fitted or top-dose-only effect, or another doubt; inactive means no such curve, though single readings can be large; an effect the other way counts as inactive or inconclusive. Potency means the concentration at half of the fitted maximal effect.

SMILES | PGK inhibitor | GLP1R inv ag | Pin1 inh | GLP1R cytotox | Tb PFK block | GLP1R ag
Cc1ccc(NC(=O)CN2CC(C)SC2=NC2CCCCC2)cc1 (stereo not given) | 1.1% | 11.2µM* | -0.7% | ? | -0.6% | 7.9%
CC(=O)c1ccc(-c2ccc([C@H]3[C@@H]4C=CCC[C@@]4(C)C(=O)N3Cc3ccccc3)c(F)c2)cc1 | -5.4% | 11.2µM* | 5.8% | -5.4% | 1.3% | -5.8%
COC(=O)c1sccc1S(=O)(=O)N(CC(=O)NCc1ccc(C)cc1)c1ccc(C)cc1 | -9.7% | -17.4% | -3.6% | -6.0% | · | ·
Nc1cc(S(=O)(=O)N2CCN(S(=O)(=O)c3ccc4c(c3)OCCO4)CC2)ccn1 | · | · | 5.1% | · | · | ·
CCn1c2ccccc2c2cc(NC(=O)Cc3ccc(S(=O)(=O)N4CCOCC4)s3)ccc21 | -2.6% | 10µM* | 2.0% | -22.2% | 4.5% | -9.3%
COc1cccc(C2c3c(ncn(-c4cccc(C)c4)c3=N)Oc3ccc4ccccc4c32)c1 (stereo not given) | · | · | 3.0% | · | · | ·
CC(C)C(=O)Nc1nnc(S(=O)(=O)N(C)Cc2ccc(F)cc2)s1 | -3.1% | 10.9% | 4.9% | 2.8% | · | ·
Nc1nc(Sc2ccc(C(F)(F)F)cc2[N+](=O)[O-])n[nH]1 | 2.3% | 7.7% | 3.6% | 19.2% | -2.4% | 18.1%
CCC(C)NC(=O)[C@H](CSCc1ccccc1)N1Cc2ccccc2C1=O (stereo not given in full) | 8.3% | 11.2µM* | 0.0% | -1.8% | 3.0% | -6.2%
CCOc1ccccc1NC(=O)c1nnn(-c2ccc3c(c2)OCCO3)c1N | i | 2.51µM* | 5.3% | -8.2% | 0.1% | 7.3%
CC(C)c1nnc(NC(=O)c2ccc3c(c2)OCO3)s1 | -7.2% | 1.12µM* | -1.7% | -9.9% | 2.5% | -0.8%
CC(C)C(=O)Nc1cccc(COc2ccc(CN(CCc3ccccc3)C(=O)OC(C)(C)C)cc2)c1 | -0.1% | 6.31µM* | -5.3% | 12.7% | · | -1.1%
COc1ccc(Br)cc1[C@H]1[C@@H]2C=CCC[C@@]2(C)C(=O)N1Cc1ccccc1 | 1.2% | 4.47µM* | ? | -15.2% | -5.5% | 4.9%
O=c1c2c([nH]n1-c1ccccc1)C[C@@H](C1CCCCC1)O[C@H]2c1ccc(F)cc1 | · | 2.24µM* | · | -29.4% | · | -2.8%
N#Cc1nc(Nc2cc(F)cc(F)c2)nc(NC2CCCC2)n1 | · | · | 10.2% | · | · | ·
CCCOc1ccc(CNC(=O)C(CC)n2nc(C)c3sc4ccccc4c3c2=O)cc1 (stereo not given) | 7.7% | 7.0% | 12.0% | 3.7% | · | ·
Cc1cc(C)n(CCCN2CCC(C(=O)Nc3cccc(-c4cccc(F)c4)c3)CC2)n1 | -0.4% | 7.08µM* | -0.6% | ? | -5.4% | -8.4%
Cc1ccc(CNC(=O)CN(c2cccc(C)c2C)S(=O)(=O)c2ccccc2)cc1 | 2.4% | ? | -1.2% | 10.0% | · | ·
CCCCS(=O)(=O)N[C@@H](Cc1ccc(OCCCCC2CCNCC2)cc1)C(=O)O | · | · | · | · | · | 3.7%
COc1ccc(NC(=O)CN2C(=O)CSc3ccc(S(=O)(=O)N(C)C)cc32)cc1OC | -0.5% | 5.1% | 0.1% | 16.1% | · | ·
CN1CCC(N2CCN(C3CN(CCc4ccccc4)S(=O)(=O)C3)CC2)CC1 (stereo not given) | · | -21.8% | · | 5.7% | · | 5.6%
CN(C)c1cccc(N(C)C)c1CNC(=O)NC(=O)c1c(F)cccc1F | -1.5% | 10µM* | -2.0% | 1.6% | -4.4% | -4.2%
Brc1ccc(N/N=C(/N=Nc2nn[nH]n2)c2ccccc2)cc1 | -7.0% | 1.26µM* | · | ? | -12.4% | 8.6%
O=C(CNc1ccc2c(c1)OCO2)N/N=C\c1cn(Cc2ccccc2)c2ccccc12 | i | 2.82µM* | 8.9% | -24.1% | 0.5% | -1.6%
COc1ccc(/C=N/NC(=O)Cc2csc(Nc3cccc(C(F)(F)F)c3)n2)cc1C | -7.1% | 7.94µM* | -3.7% | ? | 10.8% | -1.1%
Cc1ccc(C)c(NC(=O)CN2C(=O)C3(SCC(=O)N3c3ccc(C)c(C)c3)c3ccccc32)c1 (stereo not given) | -9.5% | 0.6% | 16.0% | 11.4% | · | 5.1%
